Screening results as filed in PubChem.
Most compounds without a hit are left out; they make up all but 28% or so of the library.
CYP2C19 activ: cytochrome P450 2C19 (human) activation; P33261; AID 1025; recombinant CYP2C19, luciferin-H EGE luminescence; hits give high values; 0 = fully inhibited enzyme, 1 = untreated enzyme; 96,000 tested, under 10 active; activation factor at 5 µM;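 active means activation factor of at least 2 at 5 µM in the primary screen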;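 further: 0 = wells with 2.5 mM tranylcypromine and 1 = vehicle-only wells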
CYP2C9 inhib: human CYP2C9 inhibition; P11712; CYP2C9 Supersomes, luciferin-H conversion, luminescence; inhibition, % at 5 µM; hit rate 20% among 96,000; AID 777;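 active means blocking of liver enzyme CYP2C9 beyond about 50% at 5 µM, limit read from the data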
PLK1 inh: inhibitors of human PLK1 kinase; hit rate 0.53% among 97,000; recombinant PLK1 kinase, TR-FRET peptide phosphorylation; inhibition, % at 10 µM;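 active means inhibition of 50% or more in the single-concentration screen; inactive means inhibition below 50%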;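 further: 0% = DMSO max control and 100% = H-89 dihydrochloride min control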
Target sequence (P53350 whole entry, looked up): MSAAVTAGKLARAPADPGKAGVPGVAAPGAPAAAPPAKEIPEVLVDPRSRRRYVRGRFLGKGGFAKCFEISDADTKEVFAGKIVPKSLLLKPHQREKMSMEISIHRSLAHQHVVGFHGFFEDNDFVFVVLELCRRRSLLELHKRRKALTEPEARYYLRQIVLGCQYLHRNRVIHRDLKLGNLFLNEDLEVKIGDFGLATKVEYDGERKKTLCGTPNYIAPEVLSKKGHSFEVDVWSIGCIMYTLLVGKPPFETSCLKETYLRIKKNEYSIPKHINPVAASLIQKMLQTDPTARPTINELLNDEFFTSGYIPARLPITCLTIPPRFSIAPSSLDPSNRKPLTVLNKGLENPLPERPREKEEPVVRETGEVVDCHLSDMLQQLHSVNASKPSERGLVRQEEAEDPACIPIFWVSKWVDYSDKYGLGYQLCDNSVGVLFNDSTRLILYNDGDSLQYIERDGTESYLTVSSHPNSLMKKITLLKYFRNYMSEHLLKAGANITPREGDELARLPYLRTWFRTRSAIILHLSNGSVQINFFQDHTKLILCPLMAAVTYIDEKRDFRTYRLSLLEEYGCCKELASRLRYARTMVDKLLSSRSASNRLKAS
CYP2C19 inhib: inhibitors of human CYP2C19; AID 778; CYP2C19 Supersomes, luciferin-H EGE luminescence, 30 min; hit rate 21% among 96,000; inhibition, % at 5 µM;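 active means CYP2C19 inhibition above a set limit at 5 µM in the primary screen, cut at about 50% in these data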;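 further: plate controls were negative control wells for no effect and 2.5 mM tranylcypromine positive control for full effect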
Plk1 PBD FP: Plk1 (human) PBD binding inhibition. AID 693. P53350. Plk1 PBD phosphopeptide binding, fluorescence polarization. hit rate 0.13% among 97,000. inhibition, %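 (tested at about 20 µM)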; in the data active means inhibition above about 34%, passing the limit was not always enough
CYP2C9 activ: activators of human CYP2C9 | AID 1024 | activation factor at 5 µM | hit rate 1.4% among 96,000 | recombinant CYP2C9, luciferin-H conversion, luminescence; hits give high values; factor 1 = untreated enzyme, 0 = blocked;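 active means activation factor of 2 or more for CYP2C9 at a 5 µM dose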;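 further: 0 = sulfaphenazole-blocked wells and 1 = vehicle-only wells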
Active calls of the source: *; x = not tested or not shown.

SMILES	CYP2C19 activ	CYP2C9 inhib	PLK1 inh	CYP2C19 inhib	Plk1 PBD FP	CYP2C9 activ
C(=N\c1nccs1)/Nc1nccs1	0.9	12.2	27.6	5.0	7.8	0.9
COc1ccc(C(c2nnnn2CS(=O)(=O)c2ccc(C)cc2)N2CCN(c3ncccn3)CC2)cc1 (stereo not given)	x	x	-5.3	x	3.3	x
COc1ccc(NC(=O)C2CCCN2S(=O)(=O)c2ccc(C)cc2)cc1 (stereo not given)	0.3	74.7*	-3.0	73.6*	2.8	0.3
CC(C)(C)NS(=O)(=O)c1cccc2nsnc12	x	x	-11.7	x	22.7	x
CCOC(=O)c1ccccc1NC(=O)Cc1ccccc1OC	x	x	-9.7	x	8.5	x
O=c1c(-c2nc3ccccc3o2)c2oc3ccccc3n2c2ccccc12	0.9	5.5	-9.1	7.8	-11.0	0.9
Cc1ccc(N2C=Nc3ccc(C)c4nc(C)cc2c34)cc1	0.3	86.4*	-11.2	68.1*	15.3	0.1
N#Cc1nc(COc2ccccc2)oc1N1CCCCC1	0.5	34.3	1.6	49.6	20.5	0.7
N#Cc1ccc(-n2nccc2-c2cnc3n(c2=O)CCS3)cc1	0.1	23.8	-11.5	92.0*	5.6	0.8
Cc1cc(-c2nn3c(-c4ccccc4)nnc3s2)c2ccccc2n1	0.2	31.9	-13.2	79.1*	4.6	0.7
C=CCn1c(SCc2csc(C)n2)nc2sc3c(c2c1=O)CCC(C)C3 (stereo not given)	x	x	-7.0	x	-33.7	x
CCSc1nnc(NC(=O)C2CCCCC2)s1	0.6	26.7	-8.0	36.7	-5.9	0.7
CCOC(=O)c1c(CN2CCCCC2)oc2ccc(OC)cc12	0.8	13.4	7.6	22.9	2.3	0.9
CCCN(CCC)S(=O)(=O)c1ccc(C(=O)NCc2ccc3c(c2)OCO3)cc1	1	-8.1	-2.0	-0.6	-25.5	1.1
O=C(NCc1ccc2c(c1)OCO2)c1ccc(-c2ccc(Cl)cc2)o1	0.8	99.5*	0.4	22.7	-13.5	0
CNc1nc(SCc2ccccc2)nc(N2CCOCC2)n1	0.3	46.9	-9.8	68.6*	3.9	0.5
Cc1c(C(=O)OC2CCCCC2)sc2nc[nH]c(=O)c12	0.5	39.5	68.3*	49.1	-1.3	0.6
Cc1ccccc1OCC(=O)Nc1ccccc1-c1ccccc1	x	x	-5.0	x	x	x
CCc1nc(SCC(=O)c2ccc(Cl)s2)c2oc3ccccc3c2n1	0.6	75.0*	-16.3	41.5	-5.6	0.3
Cc1nnc(SCCn2c(N3CC(C)CC(C)C3)nc3c2c(=O)[nH]c(=O)n3C)s1 (stereo not given)	0.6	60.8*	-16.2	41.4	-1.4	0.4
Cc1cccnc1NCC(O)COc1ccccc1 (stereo not given)	1	6.3	-8.7	-3.4	5.1	0.9
COc1ccc(OC)c(S(=O)(=O)N2CCC(C(=O)NCC3CCCO3)CC2)c1 (stereo not given)	1.1	-61.1	-0.2	-10.3	13.7	1.6
COC(=O)c1ccccc1NC(=O)CN1CCC(NC(=O)c2ccccc2C)CC1	0.2	53.9*	-6.0	82.4*	-6.0	0.5
COc1ccc2c(c1OC)C(=O)N1N=C(c3ccccc3)CC21 (stereo not given)	0.8	-21.9	-15.3	19.4	-20.4	1.2
Cn1c(=O)oc2cc(S(=O)(=O)N3CCCC(C(=O)N4CCn5c4nc4ccccc45)C3)ccc21 (stereo not given)	1.2	-6.1	x	-19.0	x	1.1
SMILES	CYP2C19 activ	CYP2C9 inhib	PLK1 inh	CYP2C19 inhib	Plk1 PBD FP	CYP2C9 activ
O=C(NCCCN=C1NS(=O)(=O)c2ccccc21)c1ccncc1	0.8	79.8*	1.3	21.5	-18.4	0.2
COC(=O)c1sc(NC(=O)c2oc3ccccc3c2C)nc1C	1.1	-2.7	-9.5	-9.9	-4.1	1
N#Cc1nc(COc2ccc(Cl)cc2)oc1NCc1ccc2c(c1)OCO2	0.3	84.2*	-22.1	65.1*	2.7	0.2
COCCCn1c2nc3ccccc3nc2c2c(=O)n(Cc3ccc(Cl)cc3)cnc21	0	11.9	-11.4	96.3*	-4.8	0.9
CCCC(=O)N(c1ccc(OCC)cc1)C1C=CS(=O)(=O)C1 (stereo not given)	0.4	46.5	x	63.2*	x	0.5
COc1cccc2cc(C(=O)N3CCN(C/C=C/c4ccccc4)CC3)c(=O)oc12	0.6	-186.7	-14.8	35.4	-13.6	2.9*
COCCn1nnnc1C(c1ccccc1)N1CCN(c2ccccc2)CC1 (stereo not given)	x	x	-1.3	x	-1.0	x
Cc1cc2nnc(SCc3ccccc3)n2c(N)n1	0.7	27.4	-8.6	26.2	-25.0	0.7
CCC(C)NC(=O)C(Cc1ccccc1)NS(=O)(=O)c1cccc2nsnc12 (stereo not given)	0.9	14.8	-4.4	8.7	11.3	0.9
COc1ccc(S(=O)(=O)N2CCc3ccccc3C2)cc1OC	0.1	-142.5	-11.6	91.3*	9.7	2.4*
N/C(Cc1cccs1)=N\OC(=O)COc1ccccc1	0.8	7.0	-9.3	20.7	-19.0	0.9
COc1ccc(N/C=C/C(=O)c2ccc(Oc3ncccn3)cc2)cc1	0.9	9.6	0.0	11.2	-12.5	0.9
CCOC(=O)COn1c(=O)c(=O)n(O)c2ccccc21	0	89.9*	x	99.2*	x	0.1
CCOC(=O)c1c(NC(=O)OC)sc2c1CCC2	1	-8.9	-5.4	1.1	-22.5	1.1
Cc1noc2ncnc(Oc3ccccc3)c12	0.2	48.8	-2.1	75.9*	-7.3	0.5
ONC(=Nc1ccc(Cl)cc1)c1ccc(Cl)cc1	0.3	55.4*	-16.1	70.8*	14.0	0.4
Fc1ccc(CN2CCN3CCCC3C2C2CCCCC2)cc1F (stereo not given)	0.9	-0.6	-1.8	7.7	9.7	1
CN1CCN(C(=O)CN2C(=O)CC(C)(C)S(=O)(=O)c3ccccc32)CC1	0.9	8.7	3.3	9.3	-39.1	0.9
Cc1cc(C)c2c(n1)nn1c(NCCCn3ccnc3)cc(C)nc21	0.3	96.5*	x	68.7*	x	0
O=[N+]([O-])c1ccc(Oc2cccc(Br)c2)c2ccncc12	0.4	16.0	5.2	58.5*	-7.2	0.8
C=CCNS(=O)(=O)c1ccc(OCC(=O)OCC)cc1	1	26.9	-5.9	1.6	16.6	0.7
O=C(CSc1nnc(-c2cccnc2)n1-c1ccccc1)NCc1ccc2c(c1)OCO2	1	18.5	15.0	-2.2	12.6	0.8
CN(C)C=Nc1ncc2c3ccccc3n(CCN(C)C)c2c1C#N	0.8	57.8*	45.4	19.1	0.8	0.4
CCOc1ccc(N2CC(C(=O)Nc3ccc(F)cc3F)CC2=O)cc1 (stereo not given)	1	11.6	-12.5	-0.8	-7.0	0.9
Nc1nc(Nc2cccc(F)c2)nc2ccccc12	0.4	56.0*	x	62.1*	x	0.4
Cc1cccc(C)c1NC(=O)CSc1nnnn1C	1.1	-16.1	-8.0	-13.3	12.0	1.2
COc1ccc(C(=O)Nn2cnc3ccccc3c2=O)c(OC)c1	0.8	-6.2	-4.2	23.5	3.4	1.1
Cc1cc(C(=O)CSc2nc3ccccc3[nH]2)c(C)n1CC1CCCO1 (stereo not given)	0.5	56.5*	-3.9	54.2*	-13.0	0.4
